Assay outcomes from PubChem.
B2AR arrestin – agonists driving beta-arrestin recruitment to human beta2-adrenergic receptor; P07550; beta-arrestin recruitment to beta2AR, cell-based reporter; 330,000 tested, 0.02% active; Potency, µM (doses to about 46.1 µM), for the others: at the top dose activation, actives largely listed as activators; active = well fitted activation curve with a large enough effect; inconclusive = small, poorly fitted or top-dose-only effect;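 also: potency is read from the fitted curve at half-maximal effect; 0% = DMSO controls and full agonism = EC100 isoproterenol or metaproterenol; nearly all actives have a fitted effect of over 65% in size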
Target sequence (P07550 whole entry, looked up): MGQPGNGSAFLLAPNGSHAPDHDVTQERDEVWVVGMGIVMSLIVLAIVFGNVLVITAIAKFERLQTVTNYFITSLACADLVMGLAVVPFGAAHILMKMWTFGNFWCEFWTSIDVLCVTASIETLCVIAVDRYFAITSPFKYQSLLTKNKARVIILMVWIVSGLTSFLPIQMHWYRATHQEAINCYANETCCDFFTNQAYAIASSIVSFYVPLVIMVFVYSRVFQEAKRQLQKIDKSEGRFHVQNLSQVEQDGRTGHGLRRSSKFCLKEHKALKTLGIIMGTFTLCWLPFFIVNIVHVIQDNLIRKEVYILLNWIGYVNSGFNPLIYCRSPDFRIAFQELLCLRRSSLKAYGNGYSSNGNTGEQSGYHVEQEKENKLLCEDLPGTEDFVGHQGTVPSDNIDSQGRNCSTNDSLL
TSHR antag – antagonists of human thyroid stimulating hormone receptor; P16473; TSHR-expressing cells, TSH-stimulated cAMP HTRF, 2 h; active compounds read low; activity change, negative = inhibition, % at 11.5 µM; 330,000 tested, 0.2% active;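 active = activity change below a set negative limit, meaning inhibition stronger than a set level, cut at about -70% in these data; inconclusive = activity change between two set negative limits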; also: % is scaled to controls: 0 for no effect and ±100 for the full control effect
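Antagonism was scored as loss of TSH-driven cAMP in TSHR cells, stimulated with 4nM TSH (EC80) for 2 hours at 37 deg C and detected by homogeneous HTRF competition immunoassay.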
D3 antag – blocks the human D3 dopamine receptor; AID 652054; max response, negative = inhibition, %; 360,000 tested, 2.5% active; D3R cells, DiscoveRx beta-arrestin luminescence, antagonist mode; active compounds read low; P35462; in the data active = max response below about -50%; inconclusive = no clear call, values can overlap the other calls; also: % is scaled to controls: 0 for no effect and ±100 for the full control effect
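Cells plated overnight at 1500 cells/well, then exposed to library compounds with dopamine controls for 90 minutes at 37 degrees C. DiscoveRx reagent added for 30–60 minutes at room temperature; luminescence read, quantitative HTS format.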
D3 ag – activates the human D3 dopamine receptor; D3R DiscoveRx beta-arrestin cells, luminescence, 90 min; 410,000 tested, 0.58% active; max activation, %; P35462; in the data active = max activation above about 30%; also: 0% is about no effect
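Agonist-mode cell screen: cells plated at 1500/well and incubated overnight at 37 °C, then exposed to library compounds for 90 min at 37 °C. Detection reagent was added for 30–60 min at room temperature, and luminescence was read.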
* marks the source's active call; other numbers are inactive results. Only some compounds are listed: those with a hit (about 2.9% of all), similar ones and a draw of the others.

Results for CC(=O)[C@@]1(O)CC[C@H]2[C@@H]3CCC4=CC(=O)CC[C@]4(C)C3(F)[C@@H](O)C[C@@]21C (stereo partly specified) ?
D3 ag: 4.0

How did C=CCN1CC[C@]23c4c5ccc(O)c4O[C@@H]2/C(=N/N=C2\CC[C@@]4(O)C6Cc7ccc(O)c8c7[C@@]4(CCN6CC=C)[C@@H]2O8)CC[C@@]3(O)C1C5 do in these assays?
TSHR antag: -12.0

What do the screens show for `CCOc1ccc(-n2c(O)c(N=Nc3c(C)n(C)n(-c4ccccc4)c3=O)c(=O)[nH]c2=O)cc1`?
B2AR arrestin: -0.2%; TSHR antag: 2.4; D3 antag: -21.4; D3 ag: -14.5

How did CCC/C=C/C=C/C(=O)O[C@H]1/C(=C/C(=O)OC)C[C@H]2C[C@H]([C@@H](C)O)OC(=O)C[C@H](O)C[C@@H]3C[C@H](OC(C)=O)C(C)(C)[C@](O)(C[C@@H]4C/C(=C/C(=O)OC)C[C@H](/C=C/C(C)(C)[C@]1(O)O2)O4)O3 do in these assays?
D3 ag: -27.8

Results for N#Cc1cc2c(nc1SCC(=O)Nc1ccc(C(F)(F)F)cc1)C1CCN2CC1 ?
D3 ag: 4.0

What do the screens show for `C[C@@H]1O[C@@H](O[C@@H]2C=C3CCC4C(CC[C@]5(C)[C@@H](c6ccc(=O)oc6)CC[C@]45O)[C@@]3(C)CC2)[C@H](O)[C@H](O)[C@H]1O` (stereo partly specified)?
B2AR arrestin: -0.1%; TSHR antag: -74.2*; D3 antag: 129.8; D3 ag: 15.7

How did N/C(=N\N=C\c1ccc(O)cc1O)N[N+](=O)[O-] do in these assays?
B2AR arrestin: -0.7%; TSHR antag: 21.7; D3 antag: -63.9*; D3 ag: -3.5

Results for NC(N)=Nc1ccc2[nH]c3c(c2c1)C[C@@]1(O)[C@H]2Cc4ccc(O)c5c4[C@@]1(CCN2CC1CC1)[C@H]3O5 ?
B2AR arrestin: 0.3%; TSHR antag: 12.9; D3 antag: -60.8*; D3 ag: -45.9

How did CC1CCC(C(C)C)C(OC(=O)c2ccccc2N)C1 (stereo unspecified) do in these assays?
D3 ag: 10.3

Results for Cc1ccccc1-n1nc(C)c2c1NC(=O)CSC2c1ccccc1C(F)(F)F (stereo unspecified) ?
D3 ag: 6.0

How did COc1cc(C)c(CN2CC=C(c3ccc(F)cc3)CC2)cc1C do in these assays?
B2AR arrestin: 0.4%; TSHR antag: -7.2; D3 antag: -75.9*; D3 ag: -10.1

Results for CN1CCN(c2ccc([N+](=O)[O-])c(NCC3CCCO3)c2)CC1 (stereo unspecified) ?
B2AR arrestin: -0.8%; TSHR antag: 14.4; D3 antag: 0.0; D3 ag: 44.2*

How did COc1ccc(CCNCc2ccc(SC)cc2)cc1 do in these assays?
B2AR arrestin: 0.0%; TSHR antag: 0.1; D3 antag: -52.6*; D3 ag: -34.7

What do the screens show for `O=c1[nH]c2ccccc2n1C1CCN(C(CCc2ccccc2)c2nnnn2-c2ccc3c(c2)OCCO3)CC1` (stereo unspecified)?
D3 antag: 97.7; D3 ag: 35.6*

How did O=C(Cc1ccccc1)N1CCN(CCCc2ccccc2)CC1 do in these assays?
B2AR arrestin: -0.2%; TSHR antag: -3.0; D3 antag: -11.7; D3 ag: -6.7

How did CSc1nc(N2CCN(C)CC2)c2ccccc2n1 do in these assays?
B2AR arrestin: -1.0%; TSHR antag: -4.7; D3 antag: -16.3; D3 ag: -9.9

What do the screens show for `CC(C)[C@@]1(NC(=O)[C@@H]2C[C@@H]3c4cccc5[nH]cc(c45)C[C@H]3N(C)C2)O[C@@]2(O)[C@@H]3CCCN3C(=O)[C@H](Cc3ccccc3)N2C1=O`?
B2AR arrestin: inconclusive; TSHR antag: 14.1; D3 antag: -96.1*; D3 ag: -59.3

Results for Nc1cc(Cl)c2nonc2c1[N+](=O)[O-] ?
B2AR arrestin: 0.1%; TSHR antag: inconclusive; D3 antag: -57.9*; D3 ag: -14.9

How did CN(C)c1ccc(CN2CC=C(c3ccc(F)cc3)CC2)cc1 do in these assays?
B2AR arrestin: -0.1%; TSHR antag: 3.4; D3 antag: -87.7*; D3 ag: -60.2

How did CCC(C)N1CCN(C(=O)Cc2ccccc2)CC1 (stereo unspecified) do in these assays?
B2AR arrestin: -0.1%; TSHR antag: -3.1; D3 antag: -64.5*; D3 ag: -19.0

Results for O=C(Nc1cc(C(F)(F)F)cc(C(F)(F)F)c1)c1cccn(Cc2ccccc2Cl)c1=O ?
D3 ag: 1.0

What do the screens show for `COc1ccccc1/C=N/N=C(/N)N[N+](=O)[O-]`?
B2AR arrestin: -0.6%; TSHR antag: 15.2; D3 antag: -2.6; D3 ag: 3.9

How did C[C@@H]1[C@@H]2Cc3ccc(O)cc3[C@@]1(C)CCN2CCc1ccccc1 do in these assays?
D3 ag: -22.6

How did COc1ccc(CN2CCN(C(=O)Cc3ccccc3)CC2)c(OC)c1 do in these assays?
B2AR arrestin: 3.0%; TSHR antag: 10.2; D3 antag: 4.9; D3 ag: -1.4
